PubChem BioAssay (EPA / NIEHS)
Inconclusive results are not listed. The source holds several records for some structures; these can differ, active in one and inactive in another. The source made the active and inactive calls. The calls were made as follows, unless noted: active = hit-call score of the fitted dose curve at least 0.9, where 1 is the maximum; inactive = score below 0.9.

Experiments:
[1] = target: Retinoic acid receptor RXR-alpha (Homo sapiens) (UniProt P19793); experiment: OT_NURR1_NURR1RXRa_0480: Odyssey Thera (OT) 8-hour HEK293T Protein Complementation Assay for Nurr1/retinoid X receptor (RXR) (AID 2283385; active = hit-call score of the fitted dose curve at least 0.9, where 1 is the maximum)
Outline: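 8 h compound exposure, HEK293T; Nurr1/RXRα fragment complementation; fluorescence intensity; positive fitting direction vs DMSO baseline.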

[2] = target: Retinoic acid receptor RXR-alpha (Homo sapiens) (UniProt P19793); experiment: OT_NURR1_NURR1RXRa_1440: Odyssey Thera (OT) 24-hour HEK293T Protein Complementation Assay for Nurr1/retinoid X receptor (RXR) (AID 2283386; active = hit-call score of the fitted dose curve at least 0.9, where 1 is the maximum)
Outline: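 Interaction of Nurr1 with RXRα brings fused reporter fragments together in human HEK293T cells, restoring a functional reporter. Fluorescence intensity is measured 24 h after chemical treatment, and values are analysed in the positive direction against DMSO.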

[3] = read-out: Tumor necrosis factor receptor superfamily member 6 (Homo sapiens) (UniProt P25445); experiment: LTEA_HepaRG_FAS: Life Technologies and Expression Analysis (LTEA) Assay for Fas cell surface death receptor (FAS) using HepaRG (AID 2283447); conditions: mRNA level, 48 h; actives raise or lower the signal
Outline: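 FAS transcript level was measured by TaqMan qRT-PCR against three housekeeping genes after 48 h chemical exposure. Cells were HepaRG, 0.5% DMSO vehicle, with a top concentration of 100 uM and half-log dilutions over eight points, in duplicate.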

[4] = read-out: Fatty acid synthase (Homo sapiens) (UniProt P49327); experiment: LTEA_HepaRG_FASN: Life Technologies and Expression Analysis (LTEA) Assay for Fatty Acid Synthase (FASN) using HepaRG (AID 2283448); conditions: mRNA level, 48 h; actives raise or lower the signal;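 as to AC50: differentiated human HepaRG liver cells in serum-free induction medium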
Outline: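 FASN expression changes, up or down relative to 0.5% DMSO, were measured by qRT-PCR in human HepaRG cells after 48 h treatment with chemicals at eight concentrations (half-log steps from 100 uM).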

[5] = read-out: Cyclin Dependent Kinase Inhibitor 1A (CDKN1A), CDKN1A (gene 1026); experiment: LTEA_HepaRG_CDKN1A: Life Technologies and Expression Analysis (LTEA) Assay for Cyclin Dependent Kinase Inhibitor 1A (CDKN1A) using HepaRG (AID 2283450); conditions: mRNA level, 48 h; actives raise or lower the signal
Outline: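 HepaRG, 48 h dosing, 8-pt half-log series from 100 uM top, 0.5% DMSO vehicle, duplicates. Readout: TaqMan qRT-PCR of CDKN1A transcript, housekeeping-normalized (ACTB, GAPDH, POLR2A). Up/down curve fit relative to DMSO.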

[6] = read-out: Cyclin D1 (CCND1), CCND1 (gene 595); experiment: LTEA_HepaRG_CCND1: Life Technologies and Expression Analysis (LTEA) Assay for Cyclin D1 (CCND1) using HepaRG (AID 2283451); conditions: mRNA level, 48 h; actives raise or lower the signal
Outline: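 qRT-PCR (Fluidigm 96.96 array) read-out of transcript level, housekeeping-normalized (ACTB/GAPDH/POLR2A). HepaRG cells, 48 h chemical exposure, 8-point half-log series from 100 uM, 0.5% DMSO vehicle; gain or loss relative to DMSO baseline.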

[7] = read-out: catalase (CAT), CAT (gene 847); experiment: LTEA_HepaRG_CAT: Life Technologies and Expression Analysis (LTEA) Assay for catalase (CAT) using HepaRG (AID 2283452); conditions: mRNA level, 48 h; actives raise or lower the signal
Outline: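 Expression of CAT was quantified by TaqMan qRT-PCR with ACTB/GAPDH/POLR2A normalization after 48 h chemical exposure of HepaRG. Eight-point half-log series, top 100 uM, in 0.5% DMSO; gain or loss fitted against vehicle.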

[8] = CEETOX_H295R_11DCORT: CeeTox H295R High-throughput Steroidogenesis Assay for 11-Deoxycortisol (11DCORT) (AID 2283432); conditions: actives raise or lower the signal
Outline: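 Human adrenal H295R cells were prestimulated with 10 uM forskolin for 48 h, then exposed to test chemical (0.1% DMSO final) for 48 h. Medium 11-deoxycortisol was quantified by MTBE extraction and HPLC-MS/MS; bidirectional fitting relative to DMSO.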

[9] = CEETOX_H295R_OHPREG: CeeTox H295R High-throughput Steroidogenesis Assay for OH-Pregnenolone (OHPREG) (AID 2283434); conditions: actives raise or lower the signal
Outline: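 Hormone levels in spent medium were measured by tandem mass spectrometry following liquid-liquid extraction. Cells (H295R) had been forskolin-stimulated (10 uM, 48 h) before a 48 h chemical exposure at 0.1% DMSO, with activity fitted in both directions against DMSO.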

[10] = CEETOX_H295R_OHPROG: CeeTox H295R High-throughput Steroidogenesis Assay for OH-Progesterone (OHPROG) (AID 2283435); conditions: actives raise or lower the signal;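 as to AC50: 17alpha-hydroxyprogesterone secreted into medium measured by HPLC-MS/MS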
Outline: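 H295R, 10 uM forskolin prestim 48 h; cmpd in 0.1% DMSO 48 h; medium MTBE-extracted, HPLC-MS/MS for OH-progesterone; 7-pt std curve; bidirectional fit vs DMSO; MTT viability, chemicals diluted until viability >/=70%.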

[11] = CEETOX_H295R_ANDR: CeeTox H295R High-throughput Steroidogenesis Assay for Androstenedione (ANDR) (AID 2283436); conditions: actives raise or lower the signal
Outline: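 Read-out is androstenedione secreted into medium, measured by tandem mass spectrometry after liquid-liquid extraction. Cells were H295R, dosed for 48 h per modified OECD 456; activity fitted in both directions relative to DMSO.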

[12] = CEETOX_H295R_CORTISOL: CeeTox H295R High-throughput Steroidogenesis Assay for Cortisol (AID 2283438); conditions: actives raise or lower the signal;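 also: cortisol secreted into medium quantified by LC-MS/MS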
Outline: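 Forskolin 10 uM 48 h prestim → test cmpd in DMSO (0.1% final) 48 h → medium MTBE-extracted → LC-MS/MS cortisol vs 7-pt std curve. Gain/loss of signal fitted vs DMSO. MTT viability in same wells.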

[13] = CEETOX_H295R_DOC: CeeTox H295R High-throughput Steroidogenesis Assay for DOC (AID 2283439); conditions: actives raise or lower the signal
Outline: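 Readout: 11-deoxycorticosterone in culture medium by reverse-phase C18 HPLC with ESI+ tandem MS after MTBE extraction. Cells: H295R, forskolin-primed (10 uM, 48 h), chemical-treated 48 h; DMSO 0.1% final. Activity fitted bidirectionally versus DMSO.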

[14] = CEETOX_H295R_PROG: CeeTox H295R High-throughput Steroidogenesis Assay for Progesterone (PROG) (AID 2283442); conditions: actives raise or lower the signal;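 as to AC50: human H295R adrenal cells primed with 10 µM forskolin before dosing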
Outline: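 Progesterone read-out: HPLC-MS/MS on MTBE extracts of conditioned medium after 48 h chemical exposure of forskolin-primed (10 uM, 48 h) H295R cells. Gain or loss of signal was fitted relative to DMSO baseline.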

[15] = read-out: Cyclin D2 (CCND2), CCND2 (gene 894); experiment: LTEA_HepaRG_CCND2: Life Technologies and Expression Analysis (LTEA) Assay for Cyclin D2 (CCND2) using HepaRG (AID 2283449); conditions: mRNA level, 48 h; actives raise or lower the signal
Outline: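 Read-out is CCND2 mRNA level measured by qRT-PCR in human HepaRG liver cells and normalised to three housekeeping genes. Chemicals were applied for 48 h at up to 100 uM, with gain or loss fitted relative to 0.5% DMSO.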

[16] = read-out: Cytochrome P450 (CYP1A1), CYP1A1 (gene 1543); experiment: LTEA_HepaRG_CYP1A1: Life Technologies and Expression Analysis (LTEA) Assay for Cytochrome P450 (CYP1A1) using HepaRG (AID 2283454); conditions: mRNA level, 48 h; actives raise or lower the signal
Outline: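 qRT-PCR read-out: CYP1A1 transcript normalized to three housekeeping genes, fitted bidirectionally against 0.5% DMSO vehicle baseline. Human HepaRG cells, 48 h chemical exposure, 8-point half-log series topping at 100 uM.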

[17] = CEETOX_H295R_ESTRADIOL: CeeTox H295R High-throughput Steroidogenesis Assay for Estradiol (AID 2283440); conditions: actives raise or lower the signal;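 also: estradiol secreted into medium quantified by LC-MS/MS after dansyl derivatisation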
Outline: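 H295R, 48 h forskolin (10 uM) prestim → 48 h compound, 0.1% DMSO final. Estradiol in medium: MTBE extraction, dansyl chloride derivatization, LC-MS/MS. Fit bidirectional vs DMSO baseline; MTT viability in same wells.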

[18] = CEETOX_H295R_ESTRONE: CeeTox H295R High-throughput Steroidogenesis Assay for Estrone (AID 2283441); conditions: actives raise or lower the signal;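 also: estrone secreted into medium measured by LC-MS/MS after dansyl derivatization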
Outline: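 H295R cells prestimulated 48 h with 10 uM forskolin, then exposed 48 h to chemicals in 0.1% DMSO final; estrone in medium extracted with MTBE, dansyl-derivatized, quantified by HPLC-MS/MS; bidirectional fitting versus DMSO, viability by MTT.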

Fatty acid synthase (Homo sapiens), sequence (P49327 whole entry, looked up): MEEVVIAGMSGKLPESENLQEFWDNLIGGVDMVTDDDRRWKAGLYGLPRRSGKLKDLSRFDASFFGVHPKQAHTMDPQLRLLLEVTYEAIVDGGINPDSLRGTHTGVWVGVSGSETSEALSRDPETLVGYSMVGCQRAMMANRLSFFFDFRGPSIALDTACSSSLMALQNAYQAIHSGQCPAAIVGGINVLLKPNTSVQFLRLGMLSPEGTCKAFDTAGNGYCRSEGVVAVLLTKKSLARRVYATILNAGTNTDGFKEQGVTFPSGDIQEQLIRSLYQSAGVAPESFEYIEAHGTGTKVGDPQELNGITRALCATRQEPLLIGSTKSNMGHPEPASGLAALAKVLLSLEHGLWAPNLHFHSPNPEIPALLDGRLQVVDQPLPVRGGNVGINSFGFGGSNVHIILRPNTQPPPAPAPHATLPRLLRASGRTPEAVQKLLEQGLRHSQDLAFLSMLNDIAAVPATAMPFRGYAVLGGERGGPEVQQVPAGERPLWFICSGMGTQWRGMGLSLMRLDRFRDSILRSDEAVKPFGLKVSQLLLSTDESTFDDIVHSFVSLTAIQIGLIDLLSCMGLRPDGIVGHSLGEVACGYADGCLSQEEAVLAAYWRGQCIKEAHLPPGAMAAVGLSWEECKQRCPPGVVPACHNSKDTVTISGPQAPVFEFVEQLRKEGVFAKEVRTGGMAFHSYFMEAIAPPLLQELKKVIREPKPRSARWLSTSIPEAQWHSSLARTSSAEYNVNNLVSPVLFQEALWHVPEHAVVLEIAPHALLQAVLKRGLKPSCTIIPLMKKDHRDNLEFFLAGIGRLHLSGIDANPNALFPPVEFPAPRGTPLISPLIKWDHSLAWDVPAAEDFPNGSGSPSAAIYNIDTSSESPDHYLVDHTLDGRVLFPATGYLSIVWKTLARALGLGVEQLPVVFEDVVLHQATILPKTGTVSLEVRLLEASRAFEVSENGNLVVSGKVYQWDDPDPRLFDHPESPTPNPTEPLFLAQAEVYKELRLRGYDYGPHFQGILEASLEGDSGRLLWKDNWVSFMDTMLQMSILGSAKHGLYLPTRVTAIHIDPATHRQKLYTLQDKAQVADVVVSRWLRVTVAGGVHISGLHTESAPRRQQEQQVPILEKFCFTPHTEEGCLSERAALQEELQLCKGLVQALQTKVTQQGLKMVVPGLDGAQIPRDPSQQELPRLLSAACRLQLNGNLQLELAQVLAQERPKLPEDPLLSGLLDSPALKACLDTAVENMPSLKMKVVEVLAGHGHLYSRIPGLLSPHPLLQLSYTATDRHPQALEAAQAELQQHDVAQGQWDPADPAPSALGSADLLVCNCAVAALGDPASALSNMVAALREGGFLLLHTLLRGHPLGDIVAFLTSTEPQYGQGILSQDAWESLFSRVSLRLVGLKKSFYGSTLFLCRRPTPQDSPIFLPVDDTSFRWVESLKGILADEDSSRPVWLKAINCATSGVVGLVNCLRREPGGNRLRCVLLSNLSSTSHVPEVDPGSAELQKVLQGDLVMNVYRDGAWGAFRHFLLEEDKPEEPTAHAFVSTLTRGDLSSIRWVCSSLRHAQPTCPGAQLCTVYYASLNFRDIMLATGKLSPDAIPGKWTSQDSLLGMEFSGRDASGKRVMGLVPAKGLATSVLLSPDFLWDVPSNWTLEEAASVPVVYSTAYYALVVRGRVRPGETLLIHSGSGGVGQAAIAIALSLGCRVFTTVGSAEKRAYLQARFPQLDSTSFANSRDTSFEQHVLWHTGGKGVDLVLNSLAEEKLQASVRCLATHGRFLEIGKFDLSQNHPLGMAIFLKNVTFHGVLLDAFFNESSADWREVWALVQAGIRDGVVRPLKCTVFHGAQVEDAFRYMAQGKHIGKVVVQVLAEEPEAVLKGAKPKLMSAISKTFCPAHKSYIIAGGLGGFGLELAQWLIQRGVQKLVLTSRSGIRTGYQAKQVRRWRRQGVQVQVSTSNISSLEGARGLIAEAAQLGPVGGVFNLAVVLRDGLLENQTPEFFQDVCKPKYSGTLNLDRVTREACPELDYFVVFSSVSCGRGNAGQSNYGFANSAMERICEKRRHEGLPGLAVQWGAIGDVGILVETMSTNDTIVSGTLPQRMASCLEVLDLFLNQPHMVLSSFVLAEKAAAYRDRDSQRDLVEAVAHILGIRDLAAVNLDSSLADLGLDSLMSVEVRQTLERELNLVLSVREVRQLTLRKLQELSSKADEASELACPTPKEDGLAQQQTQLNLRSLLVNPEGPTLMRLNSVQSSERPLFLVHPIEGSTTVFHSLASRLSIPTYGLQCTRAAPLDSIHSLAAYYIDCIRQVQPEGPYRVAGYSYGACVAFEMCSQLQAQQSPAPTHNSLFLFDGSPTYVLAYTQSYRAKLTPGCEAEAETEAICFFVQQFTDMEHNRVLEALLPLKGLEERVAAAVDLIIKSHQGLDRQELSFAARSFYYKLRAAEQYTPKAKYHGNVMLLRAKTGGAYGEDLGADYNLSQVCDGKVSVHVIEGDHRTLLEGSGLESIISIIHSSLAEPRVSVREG
Retinoic acid receptor RXR-alpha (Homo sapiens), sequence (P19793 whole entry, looked up, the tested form may be a part): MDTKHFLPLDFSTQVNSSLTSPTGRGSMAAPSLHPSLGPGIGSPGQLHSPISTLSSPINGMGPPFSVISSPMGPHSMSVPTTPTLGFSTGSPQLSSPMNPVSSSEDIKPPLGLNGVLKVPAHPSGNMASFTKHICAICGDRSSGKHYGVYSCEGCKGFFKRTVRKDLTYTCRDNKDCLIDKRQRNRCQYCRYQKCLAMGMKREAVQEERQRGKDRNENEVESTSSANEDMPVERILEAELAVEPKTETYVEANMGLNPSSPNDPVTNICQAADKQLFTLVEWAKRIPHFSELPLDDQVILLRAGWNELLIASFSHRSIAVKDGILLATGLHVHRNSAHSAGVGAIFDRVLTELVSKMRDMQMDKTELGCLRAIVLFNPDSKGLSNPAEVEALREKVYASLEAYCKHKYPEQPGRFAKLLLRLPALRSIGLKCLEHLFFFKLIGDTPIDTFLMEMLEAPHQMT

CN(C)CCOC(c1ccccc1)c1ccccc1
outcome [1]: inactive
AC50 [2]: 6.73 µM (active)
outcome [2]: inactive
outcome [3]: inactive
AC50 [4]: 50 µM (active)
outcome [5]: inactive
outcome [6]: inactive
outcome [7]: inactive

c1cc[nH]c1
outcome [8]: inactive
outcome [9]: inactive
outcome [10]: inactive
outcome [11]: inactive
outcome [12]: inactive
outcome [13]: inactive
outcome [14]: inactive

CC(O)COc1ccccc1 (centres undefined)
outcome [2]: inactive

CCCCCCCCCCCC
AC50 [1]: 39.2 µM (active)
outcome [2]: inactive

CCCCCCCCCCCCCCC
outcome [1]: inactive
outcome [2]: inactive
outcome [3]: inactive
outcome [4]: inactive
outcome [15]: inactive
outcome [5]: inactive
outcome [6]: inactive
outcome [7]: inactive
AC50 [16]: 50 µM (active)

O=C(NCc1ncc(C(F)(F)F)cc1Cl)c1c(Cl)cccc1Cl
outcome [8]: inactive
outcome [9]: inactive
AC50 [10]: 7.42 µM (active)
outcome [11]: inactive
outcome [12]: inactive
outcome [13]: inactive
outcome [17]: inactive
outcome [18]: inactive
AC50 [14]: 7.48 µM (active)

O=C1NS(=O)(=O)c2ccccc21
outcome [1]: inactive
outcome [2]: inactive
outcome [3]: inactive
outcome [4]: inactive
outcome [5]: inactive
outcome [6]: inactive
outcome [7]: inactive
AC50 [16]: 73.2 µM (active)

CCCCC(CC)C(=O)O (centres undefined)
outcome [2]: inactive
outcome [3]: inactive
outcome [4]: inactive
outcome [5]: inactive
outcome [6]: inactive
outcome [7]: inactive
AC50 [16]: 50 µM (active)

CC(=O)Nc1ccc(O)cc1
outcome [2]: inactive
outcome [3]: inactive
outcome [4]: inactive
outcome [15]: inactive
outcome [5]: inactive
outcome [6]: inactive
outcome [7]: inactive
AC50 [16]: 50 µM (active)

O=C(O)c1cccc(C(=O)O)n1
outcome [1]: inactive
outcome [2]: inactive

CCCCCc1ccc(O)cc1
outcome [8]: inactive
outcome [9]: inactive
outcome [10]: inactive
AC50 [11]: 50 µM (active)
outcome [12]: inactive
outcome [13]: inactive
outcome [17]: inactive
outcome [18]: inactive
outcome [14]: inactive

C[C@]12CC[C@@H]3c4ccc(O)cc4CC[C@H]3[C@@H]1C[C@@H](O)[C@@H]2O
outcome [1]: inactive
outcome [2]: inactive
outcome [8]: inactive
AC50 [9]: 31.8 µM (active)
outcome [10]: inactive
outcome [12]: inactive
AC50 [13]: 25.8 µM (active)
outcome [14]: inactive

Cc1ccc(S(=O)(=O)O)cc1
outcome [2]: inactive

CCC(C)c1ccccc1O (centres undefined)
outcome [1]: inactive
outcome [2]: inactive
outcome [3]: inactive
outcome [4]: inactive
outcome [15]: inactive
outcome [5]: inactive
outcome [6]: inactive
outcome [7]: inactive
AC50 [16]: 50 µM (active)

NCCN
outcome [2]: inactive

N=C(N)c1ccc(OCCCCCOc2ccc(C(=N)N)cc2)cc1
outcome [1]: inactive
AC50 [3]: 4.23 µM (active)
outcome [15]: inactive
AC50 [5]: 10.1 µM (active)
outcome [6]: inactive
AC50 [7]: 6.7 µM (active)
outcome [16]: inactive

Clc1ccc(Nc2nnc(Cc3ccncc3)c3ccccc23)cc1
outcome [8]: inactive
outcome [9]: inactive
outcome [10]: inactive
AC50 [12]: 3.2 µM (active)
outcome [13]: inactive
AC50 [17]: 2.39 µM (active)
AC50 [18]: 4.2 µM (active)
outcome [14]: inactive

CC(C)(C)c1ccc(O)c(O)c1
outcome [8]: inactive
outcome [9]: inactive
outcome [10]: inactive
AC50 [12]: 50 µM (active)
outcome [13]: inactive
AC50 [14]: 32.3 µM (active)

CS(=O)(=O)c1ccc([C@@H](CC2CCCC2)C(=O)Nc2cnccn2)cc1Cl
outcome [1]: inactive
outcome [3]: inactive
AC50 [4]: 50 µM (active)
AC50 [5]: 50 µM (active)
outcome [6]: inactive
AC50 [7]: 83.3 µM (active)

Cc1cccc2c1ccc1ccccc12
outcome [8]: inactive
outcome [9]: inactive
outcome [10]: inactive
outcome [11]: inactive
outcome [12]: inactive
outcome [13]: inactive
outcome [17]: inactive
outcome [18]: inactive
outcome [14]: inactive

CC(C)CCOCCC(C)C
outcome [8]: inactive
outcome [9]: inactive
outcome [10]: inactive
outcome [11]: inactive
outcome [12]: inactive
outcome [13]: inactive
outcome [17]: inactive
outcome [18]: inactive
outcome [14]: inactive

CCCCCCCCCCCCOS(=O)(=O)O
outcome [3]: inactive
AC50 [4]: 80.7 µM (active)
outcome [15]: inactive
outcome [5]: inactive
outcome [6]: inactive
AC50 [16]: 61.6 µM (active)

Oc1cc2ccccc2cc1O
outcome [8]: inactive
outcome [9]: inactive
outcome [10]: inactive
outcome [11]: inactive
outcome [12]: inactive
outcome [13]: inactive
outcome [17]: inactive
outcome [18]: inactive
outcome [14]: inactive
